# Screens from PubChem BioAssay.
# DT40 TDP1 no CPT – qHTS for Inhibitors of human tyrosyl-DNA phosphodiesterase 1 (TDP1): qHTS in cells in absence of CPT; Potency, µM (highest dose often 46.2 µM), inactives show at the top dose activity change, negative = growth inhibition, most hits filed as inhibitors; DT40 Tdp1-/- hTDP1 cells, no CPT, ATP luminescence, 48 h; 420,000 compounds, 15% hits; further: potency means the concentration at half of the fitted maximal effect; on the % scale 0 is the no-effect control and ±100 the full control effect; nearly all actives have a fitted effect of over 55% in size
#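 Cells were dispensed at 400 per well, compounds added by pin tool, plates incubated ≥48 hr at 37 °C, then CellTiter-Glo added for 30 min at room temperature before luminescence reading. Line: DT40 Tdp1-/- complemented with hTDP1; camptothecin omitted.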
# DRD3 agonist – activates the human D3 dopamine receptor; P35462; D3R DiscoveRx beta-arrestin cells, luminescence, 90 min; max activation, %; 410,000 compounds, 0.58% hits; AID 652048; in the data active means max activation above about 30%; further: 0% is about no effect
# Target sequence (P35462 whole entry, looked up): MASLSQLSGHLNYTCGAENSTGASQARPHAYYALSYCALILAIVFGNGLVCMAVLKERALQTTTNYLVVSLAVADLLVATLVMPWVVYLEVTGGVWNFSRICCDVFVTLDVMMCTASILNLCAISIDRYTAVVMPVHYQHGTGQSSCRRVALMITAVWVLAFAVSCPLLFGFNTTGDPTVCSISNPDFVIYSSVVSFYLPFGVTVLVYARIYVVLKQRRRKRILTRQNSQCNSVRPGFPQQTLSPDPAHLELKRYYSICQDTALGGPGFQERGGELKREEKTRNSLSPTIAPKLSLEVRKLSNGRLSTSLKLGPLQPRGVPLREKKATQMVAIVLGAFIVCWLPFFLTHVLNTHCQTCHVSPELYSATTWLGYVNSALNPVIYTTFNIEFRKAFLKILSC
#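 Agonist-mode cell screen: cells plated at 1500/well and incubated overnight at 37 °C, then exposed to library compounds for 90 min at 37 °C. Detection reagent was added for 30–60 min at room temperature, and luminescence was read.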
# IL-1B inflam inh – blocks inflammasome-driven IL-1 beta release. THP-1 LPS/ATP IL-1B secretion, AlphaLISA, 16 h; active compounds read low. activity change, % at 57.5 µM. 360,000 compounds, 4.7% hits. AID 743279; in the data active means activity change below about -50%; inconclusive means mostly about -30% to -49%; further: on the % scale 0 is the no-effect control and ±100 the full control effect
#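 Secreted IL-1B measured by AlphaLISA bead assay after 16 h compound exposure of THP-1 cells; compounds (final up to 57.5 uM) added 1 h before LPS (250 ng/mL) and ATP (1.25 mM) stimulation; lower signal means less secretion.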
# TDP1 cell CPT – DT40-hTDP1 cell growth loss with CPT; Potency, µM (doses to about 46.2 µM), inactives show top-dose activity change, negative = growth inhibition, most hits filed as inhibitors; AID 686979; 420,000 compounds, 12% hits; chicken DT40 Tdp1-/-;hTDP1 cells + 20 nM CPT, ATP luminescence, 48 h; further: potency means the concentration at half of the fitted maximal effect; on the % scale 0 is the no-effect control and ±100 the full control effect; nearly all actives have a fitted effect of over 55% in size
#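 Cell growth measured by CellTiter-Glo luminescence after a minimum 48 h, 37 C compound exposure with 20 nM CPT in Tdp1-knockout DT40 cells stably expressing hTDP1, seeded 400/well; qHTS titration format.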
# ClpP mod – qHTS Assay for Activators of ClpP | 340,000 compounds, 1.9% hits | purified B. subtilis ClpP, FRET peptide cleavage, 20 min | ATP-dependent Clp protease proteolytic subunit (Bacillus subtilis (strain 168)), P80244 | Potency, µM (doses to about 57.5 µM), without a hit: at the top dose activity change, negative = active | AID 651965, 2013; active means well fitted falling curve with a large enough effect; inconclusive means small, poorly fitted or top-dose-only effect; inactive means no such curve, though single readings can be large or run the other way; further: potency means the concentration at half of the fitted maximal effect; the source files actives as falling curves though it sought activators and does not explain the sign; nearly all actives have a fitted effect of over 65% in size
#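 FRET quenching reversal measured ClpP activation: 10 microg/mL B. subtilis ClpP at pH 8 with the FRET-FV decapeptide, read at 430 nm after 320 nm excitation. The 20-min minus 0-min signal was scaled between DMSO/no-enzyme wells and ADEP (5.8 microM final).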
# D3 antag – blocks the human D3 dopamine receptor; AID 652054; D3R cells, DiscoveRx beta-arrestin luminescence, antagonist mode; active compounds read low; P35462; 360,000 compounds, 2.5% hits; max response, negative = inhibition, %; in the data active means max response below about -50%; inconclusive means no clear call, values can overlap the other calls; further: on the % scale 0 is the no-effect control and ±100 the full control effect
#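 Cells plated overnight at 1500 cells/well, then exposed to library compounds with dopamine controls for 90 minutes at 37 degrees C. DiscoveRx reagent added for 30–60 minutes at room temperature; luminescence read, quantitative HTS format.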
# An asterisk follows results filed as active; i = inactive; ? = inconclusive; · = no result given; ! = not confirmed by another sample; [ ] = dose if it differs, or a comment. An excerpt weighted towards active compounds, which were near 21% of everything screened. Unless noted, the call rests on the fitted dose curve; in most records, active means well fitted inhibition curve with a large enough effect; inconclusive means small, poorly fitted or top-dose-only effect; inactive means flat fitted curve, though single readings scatter.
SMILES,DT40 TDP1 no CPT,DRD3 agonist,IL-1B inflam inh,TDP1 cell CPT,ClpP mod,D3 antag
Cc1ccc(NC(=O)c2oc3ccc(S(=O)(=O)N4CCC5(CC4)OCCO5)cc3c2C)c(C)c1,6.51µM*,8.9,·,8.2µM*,-16.4%,·
NC(c1csc(Nc2cc(Oc3ccccc3)ncn2)n1)c1ccccc1Cl (centres undefined),?,3.6,-88.7*,?,-9.9%,-19.1
Cc1ccc(S(=O)(=O)CCC(=O)Nc2nc(-c3ccccn3)cs2)cc1,5.8µM*,-0.5,8.0,6.51µM*,-1.2%,-29.0
CC1CCCCN1C(=O)c1cccc(NC(=O)c2ccccc2)c1 (centres undefined),-22.8%,0.5,8.2,-1.9%,·,-23.0
CCOC(=O)c1[nH]c(C)c(C(=O)Nc2cc(OC)ccc2OC)c1C,0.562µM*,3.7,75.8,0.794µM*,-1.7%,-15.2
Cc1c(C(=O)N2CCCC(C)C2)sc2ncnc(NCCN3CCCCC3)c12 (centres undefined),-23.9%,·,·,-2.5%[9.04 µM],·,·
CC(=O)Nc1ccc(Oc2ccc(S(=O)(=O)N3CCCC3)cn2)cc1,-25.9%,1.2,-11.4,-0.5%,-1.5%,-6.5
Cc1cccc(CNC(=O)c2cnn(-c3nccc(-c4ccccc4C(F)(F)F)n3)c2C)n1,?,·,·,8.9%[9.04 µM],·,·
COc1ccc(C2CC(=O)N(Cc3ccc(C)cc3)c3c2c(C)nn3-c2nc(C)cc(C)n2)c(OC)c1 (centres undefined),-52.9%,-6.3,·,?,-0.9%,·
CS(=O)(=O)c1ccccc1C(=O)N(CCC1=CCCCC1)c1c(N)n(Cc2ccccc2)c(=O)[nH]c1=O,?,-11.0,-5.1,29.1µM*,?,-23.3
O=C(C[C@H]1C[C@H](C(=O)N2CCOCC2)[C@@]2(CCC3CCCC3)c3[nH]c4cc(-c5ccco5)ccc4c3CCN2C1=O)NCCN1CCOCC1,?,-3.8,-13.0,23.1µM*,3.4%,-12.1
Cc1ccc(NC(=O)Cn2c(O)c(N=NS(=O)(=O)c3ccc(C)cc3)c3ccccc32)cc1,14.6µM*,-5.8,-5.3,?,-6.7%,-9.9
CCOC(=O)N1CCN(C(=O)c2ccc3c(c2)NC(=O)/C(=C\c2ccc(OC)c(OC)c2)S3)CC1,16.4µM*,-0.8,6.8,?,2.1%,36.0
CCOC(=O)C1(Cc2ccccc2C)CCCN(C(=O)c2ccc3nccnc3c2)C1 (centres undefined),20.6µM*,5.2,-6.0,?,-2.6%,34.7
CC(C)CC1Nc2ncnc(N3CCN(c4ccccc4)CC3)c2N(Cc2ccc(Cl)cc2)C1=O (centres undefined),18.4µM*,-9.9,-29.8,?,-0.7%,-23.1
Cc1ccc(S(=O)(=O)Nc2ccc3c(c2)C(=O)N([C@H](C)CO)C[C@H](C)[C@H](CN(C)C(=O)Nc2cccc4ccccc24)OCCCC[C@@H](C)O3)cc1,14.6µM*,1.5,-2.3,20.6µM*,4.3%,22.6
COc1cccc(C2c3c(-c4ccccc4O)n[nH]c3C(=O)N2Cc2ccco2)c1 (centres undefined),?,12.6,0.0,?,-0.9%,5.3
C=CCn1c(SCC(=O)Nc2sc(C)c(C)c2C(=O)OCC)nnc1-c1sc(N)nc1C,?,6.0,-3.2,?,0.9%,69.3
COCC(C)NC(C(=O)Nc1cccc(C(C)=O)c1)c1ccccc1 (centres undefined),-12.0%,-7.1,-3.2,-4.8%,·,-7.4
Cc1ccccc1OCC(=O)Nc1c2c(nn1C(C)(C)C)CS(=O)(=O)C2,-10.4%,-1.6,i,-8.6%,-1.1%,-16.1
COc1ccc(OC)c(CCNC(=O)Cn2cccc2C(=O)c2ccccc2)c1,?,-4.3,0.0,7.31µM*,-2.4%,-27.2
COc1ccc(OC)c(C(=O)c2ccc(C(=O)c3cc(OC)ccc3OC)cc2)c1,?,29.7,-75.1*,?,-9.4%,11.1
Cc1ccc(C(=O)Nc2nnc(S(=O)(=O)N3CCCc4ccccc43)s2)cc1,15.0%,-7.0,·,-10.9%,-1.7%,·
Cc1cc(=O)[nH]c2n[nH]c(-c3ccccc3)c12,?,0.7,16.0,-22.2%,25.1µM*,9.7
N#CN=c1snc(-c2ccccc2Cl)n1-c1ccc(F)cc1,?,·,·,?,1.1%,·
CCN1CCN(c2cc(C)c3cc(NC(=O)CCC(=O)Nc4ccc(OC)c(OC)c4)ccc3n2)CC1,-23.0%,-6.5,-5.9,-1.1%,4.5%,-0.2
O=C(NN=Cc1cccc(O)c1O)c1ccccc1,4.61µM*,15.8,134.5,2.59µM*,1.9%,0.0
COc1ccc(C(O)(CC(C)C)C(CN2CCOCC2)c2ccccc2)cc1 (centres undefined),20.6µM*,88.3*,-5.1,?,·,-23.5
